In PubChem BioAssay AID651820 (National Center for Advancing Translational Sciences (NCATS), 2012):
Hit rate of the full screen: of about 340,000 compounds, about 12,000 (3.5%) were called active. Where a call stands in place of a potency, no number is given. Inconclusive results (about 18%) are left out. Calls come from the whole dose curve; as a rule, active = well fitted inhibition curve with a large enough effect; inconclusive = small, poorly fitted or top-dose-only effect, or another doubt; inactive = no such curve, though single readings can be large or run the other way. This excerpt belongs to a sample that is enriched for actives.

test: qHTS Assay for Inhibitors of Hepatitis C Virus (HCV); details: Huh7.5.1 HCVcc-Cre infection, luciferase reporter, 44 h; series mostly up to 41.8 µM
In short: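 Cells (1,000/well) were plated 4 h before compound, then infected with HCVcc-Cre virus (~0.5 moi). After 44 h further culture, infection was read as luciferase luminescence following a 15 min substrate incubation at room temperature.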
Potency is the fitted concentration of half-maximal effect.

SMILES | Potency
CCCN(CC(=O)Nc1ccccc1C)C(=O)c1ccc2[nH]c3c(c2c1)CC(C)CC3 (configuration not stated) | inactive
CCC(C)NCCOCCOc1ccc(Br)cc1C (configuration not stated) | 11.2 µM (active)
Cc1ccc(S(=O)(=O)NC(=O)Nc2nc(-c3ccc(F)c(F)c3)cs2)cc1 | inactive
Cc1[nH]c2ccccc2c1/C=N\NC(=O)Cn1nnc(-c2ccccc2)n1 | inactive
Cc1cc(C(F)(F)F)nn1-c1nc(-c2ccco2)cc(C(F)(F)F)n1 | inactive
O=C1C[C@@H]2c3c(cccc3CN1Cc1ccccc1)C[C@@H](O)[C@H]2O | inactive
Cc1c(-c2cccc(Cl)c2)nc2ccccc2c1C(=O)OCC(=O)N(C)C1CCS(=O)(=O)C1 (configuration not stated) | 3.55 µM (active)
O=C(Nc1ccc(N2CCN(C(=O)c3ccccc3)CC2)c(Cl)c1)c1cccnc1 | 11.2 µM (active)
C#CC(C)(C)NC(=O)CSc1nc2c(c(=O)n(C)c(=O)n2C)n1CCCC | inactive
CCc1cccc(C)c1NS(=O)(=O)c1cc(Br)cnc1N | 11.2 µM (active)
CC(C)(C)OC(=O)C[C@@H]1C/C=C\C[C@@H](CC(=O)N[C@H](CO)Cc2ccccc2)C(=O)NCCOC1=O | inactive
CCN(CC)S(=O)(=O)c1ccc(Cl)c(NC(=O)c2ccncc2)c1 | inactive
O=C(N[C@@H](Cc1ccccc1)C(=O)OCc1ccccc1)c1nc[nH]c1C(=O)NC1CCNCC1 | inactive
COc1ccc(C2=NS(=O)(=O)N(C)C(C(=O)NC(C)c3ccccc3)=C2)cc1 (configuration not stated) | inactive
CCOc1ccc(C(=O)CCC(=O)NC2=NCCS2)cc1 | inactive
CCOC(=O)c1sc(=S)n2c1[nH]c(=O)c1ccc(C(=O)OC)cc12 | inactive
COc1ccc(S(=O)(=O)N2CCOCC2)cc1NC(=O)CC1CC2CCC1C2 (configuration not stated) | inactive
O=C(COC(=O)c1ccc(Br)o1)NC12CC3CC(CC(C3)C1)C2 | inactive
CC(OC(=O)c1ccc([N+](=O)[O-])cc1)C(=O)NCC1CCCCC1 (configuration not stated) | inactive
Cc1ccc(-c2cc(C(=O)N3CCC4(CC3)OCCO4)no2)cc1 | inactive
CCCC(=O)N1CCN(c2nnc(-c3ccc(C)cc3)c3ccccc23)CC1 | 12.6 µM (active)

SMILES | Potency
O=C(c1cc(-c2ccc(F)cc2)on1)N1CCN(c2ccc(F)cc2)CC1 | inactive
CCN1CCN(c2nc(Nc3cc(OC)ccc3OC)nc(Nc3cc(OC)ccc3OC)n2)CC1 | inactive
CN(C(=O)COC(=O)c1cc(-c2ccco2)nc2ccccc12)C1CCS(=O)(=O)C1 (configuration not stated) | inactive
Cc1cccc[n+]1CC(=O)c1ccccc1 | inactive
Cc1noc(C)c1CSCC(=O)Nc1ccc(Br)cc1Cl | inactive
CCOc1ccc2nc(NC(=O)CSc3nc4c(c(=O)n(C)c(=O)n4C)n3CC)sc2c1 | 3.98 µM (active)
COc1cccc(CC(=O)Nc2ccc(-c3csc(C)n3)cc2)c1 | inactive
Cc1cc(Br)ccc1NC(=O)c1cnc(N2CCN(c3ccccn3)CC2)c2ccccc12 | 2.51 µM (active)
CCN(CC)c1ccc(/C=N/NC(=O)c2cnccn2)c(O)c1 | 3.55 µM (active)
O=C(O)CCCc1ccccc1 | inactive
O=C(Nc1ccc(Cl)cn1)c1cnn2cccnc12 | inactive
C/C(=N/OC(=O)c1c(-c2c(F)cccc2Cl)noc1C)c1cnccn1 | inactive
CC(=O)C[C@H](O)CC(=O)[C@@H]1OC(=O)[C@@H](C)C/C=C\Cc2ccccc21 | inactive
CC(C)(C)c1ccc(Oc2ccc(N)cc2)cc1 | 3.55 µM (active)
COc1cccc(CC(=O)OCC(=O)NCc2ccc3c(c2)OCO3)c1 | inactive
Cc1cc(C(=O)N/N=C/c2ccc(N3CCOCC3)cc2)c(C)o1 | inactive
OC(c1ccc(Cl)cc1)C(CN1CCOCC1)c1ccccc1 (configuration not stated) | inactive
COc1ccc(Cl)cc1NC(=O)CN(C)C(=O)c1ccc2n[nH]nc2c1 | inactive
CSc1ncccc1C(=O)Nc1cccc(S(=O)(=O)N2CCOCC2)c1 | inactive
O=C(Nc1cccc(C(F)(F)F)c1)c1cnccn1 | inactive
Cc1ccccc1Nc1nnc(C)c(=O)[nH]1 | inactive

SMILES | Potency
CCOc1ccc(C(O)Cc2nc3ccccc3n2C)cc1 (configuration not stated) | inactive
COc1ccc(CNC(=O)CN2C(=O)NC3(CCCc4sccc43)C2=O)cc1 (configuration not stated) | inactive
CCCN(CC1CC1)C(=S)NC(=O)c1ccccc1Br | inactive
CCCC(NCC(=O)Nc1ccccc1C(=O)NC1CC1)c1ccccc1 (configuration not stated) | inactive
C[C@@H]1CN([C@@H](C)CO)C(=O)c2cc(NC(=O)C3CC3)ccc2O[C@H]1CN(C)C | inactive
COc1ccc(OCC(=O)Nc2ccc(NC(=O)c3ccco3)c(C)c2)cc1 | inactive
COc1ccc(-c2csc(NC(=O)c3ccc(N4C(=O)CCC4=O)cc3)n2)cc1OC | inactive
COc1cc2c(cc1OC)CN(C(C)C(=O)Nc1cccc(S(=O)(=O)N3CCOCC3)c1)CC2 (configuration not stated) | inactive
Cc1cc(Br)ccc1NC(=O)c1sc2ncn(CC(=O)N3CCN(c4ccccn4)CC3)c(=O)c2c1C | inactive
O=S(=O)(O)c1cc2onnc2c2ccccc12 | inactive
COc1ccc(C2CC(c3cccs3)=Nc3ccccc3S2)cc1OC (configuration not stated) | 11.2 µM (active)
COc1ccc(C(CNC(=O)c2cc(S(=O)(=O)Nc3cccc(C)c3)ccc2C)N2CCCC2)cc1 (configuration not stated) | inactive
CC(C)(C)C(=O)OCc1nc(-c2ccc(O)c(O)c2)cs1 | inactive
CCN(CC)S(=O)(=O)c1ccc(NC(=O)c2cnc(C)cn2)cc1 | inactive
Cc1[nH]c2ccccc2c1/C=N/NC(=O)CNC(=O)c1ccc2c(c1)OCO2 | inactive
CCOc1cc(C(=S)N2CCOCC2)ccc1OS(=O)(=O)c1ccc(Br)cc1 | 10 µM (active)
Cc1cc(C)cc(NC(=O)C(c2ccccc2)N2CCN(CC(=O)N3CCCC3)CC2)c1 (configuration not stated) | inactive
CCNC(=O)c1c(O)c2cccc3c2n(c1=O)CC3 | inactive
O=C(CSc1nnc(CN2CCCC2)n1-c1ccc(F)cc1)c1ccc2c(c1)OCO2 | inactive
Cc1ccc(CSc2ccc(S(=O)(=O)N3CCCCC3)cn2)cc1 | inactive
